Experimental findings from PubChem BioAssay are described below.

Experiment [1] has as its system Human papillomavirus type 1a protein E7 (residues 44-93). Put plainly: small molecules binding HPV E7 44-93 – biochemical, small-molecule microarray, residues 44-93, 635 nm fluorescence, primary screen (AID 1108).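 Further: E7 fragment applied at 1 µg/mL in TBST for 1 h at 4 C; score combines spot fluorescence with its signal to noise ratio.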 To be noted: fluorescence 635 nm, higher = more signal.
Experiment [2] can be described thus: hepatitis C replication reporter changes, two-sided – Huh7 cells, luciferase reporter, HCV replication inhibitor project, primary screen (AID 1109).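 Further: huh7 hepatoma cells harbouring a luciferase neomycin HCV replicon reporter; luciferase luminescence as measure of HCV replicon replication; test concentration not given here.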 Conditions: Huh7 HCV replicon luciferase reporter, 48 h; higher = more signal. In general terms: A reporter such as luciferase makes a cellular process visible.
Experiment [3] concerns the target Left-right determination factor 2 (Homo sapiens) (UniProt O00292). Nature of the experiment: small molecules binding LEFTY2 protein – biochemical, small-molecule microarray, 635 nm fluorescence scan, primary screen (AID 1110). To be noted: higher = more signal.
Experiment [4] has as its target Calmodulin-1 (Homo sapiens) (UniProt P0DP23). Nature of the experiment: small molecules binding calmodulin-1 with EGTA – biochemical, small-molecule microarray, Cy5-labelled CALM1, profiling panel (AID 1111).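 Further: labelled calmodulin applied in Tris saline Tween buffer holding calcium plus EGTA and DTT.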 To be noted: Cy5-CALM1 binding fluorescence, higher = more signal.
The target is the same in experiment [5]. Nature of the experiment: small molecules binding Ca-loaded calmodulin-1 – biochemical, small-molecule microarray, Cy5-labelled CALM1, plus calcium, artefact control for SMM control-protein annotation, profiling panel (AID 1112).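 Further: score merges spot fluorescence with signal to noise from triplicate slides.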 To be noted: Cy5-CALM1 binding fluorescence, higher = more signal.
A short description of experiment [6]: probe aWnt5a binding to arrayed compounds – biochemical, biotinylated probe, 635/667 nm fluorescence, primary screen (AID 1113).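 Further: score merges 667 nm fluorescence intensity with signal-to-noise per printed feature.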 Conditions: small-molecule microarray, higher = more signal.
The nature of experiment [7]: probe aShh binding to arrayed compounds – biochemical, biotinylated probe, 635/667 nm fluorescence, primary screen (AID 1114).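 Further: probe is biotin-labelled aShh protein from a stem cell growth factor screen; measures binding of labelled protein to compounds printed on the slide; score merges feature fluorescence at 667 nm with signal-to-noise.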 To be noted: small-molecule microarray, higher = more signal.
Experiment [8] in a line: probe aNog binding to arrayed compounds – biochemical, biotinylated probe, 635/667 nm fluorescence, primary screen (AID 1115).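 Further: probe is biotinylated aNog protein used at 0.15 µg/mL for 1 h at 4 C; z-score combines 667 nm fluorescence of each spot with its signal to noise.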 Conditions: small-molecule microarray, higher = more signal.
Experiment [9] deals with Torsin-1A-interacting protein 1 (Homo sapiens) (UniProt Q5JTV8). Put plainly: compound microarray binding of lysate hLAP1 – cell lysate, small-molecule microarray, COS7 lysate, 635/667 nm fluorescence, primary screen (AID 1116). Conditions: 635 nm fluorescence, higher = more signal.
Chain of Torsin-1A-interacting protein 1 (Homo sapiens) (Q5JTV8 whole entry, looked up): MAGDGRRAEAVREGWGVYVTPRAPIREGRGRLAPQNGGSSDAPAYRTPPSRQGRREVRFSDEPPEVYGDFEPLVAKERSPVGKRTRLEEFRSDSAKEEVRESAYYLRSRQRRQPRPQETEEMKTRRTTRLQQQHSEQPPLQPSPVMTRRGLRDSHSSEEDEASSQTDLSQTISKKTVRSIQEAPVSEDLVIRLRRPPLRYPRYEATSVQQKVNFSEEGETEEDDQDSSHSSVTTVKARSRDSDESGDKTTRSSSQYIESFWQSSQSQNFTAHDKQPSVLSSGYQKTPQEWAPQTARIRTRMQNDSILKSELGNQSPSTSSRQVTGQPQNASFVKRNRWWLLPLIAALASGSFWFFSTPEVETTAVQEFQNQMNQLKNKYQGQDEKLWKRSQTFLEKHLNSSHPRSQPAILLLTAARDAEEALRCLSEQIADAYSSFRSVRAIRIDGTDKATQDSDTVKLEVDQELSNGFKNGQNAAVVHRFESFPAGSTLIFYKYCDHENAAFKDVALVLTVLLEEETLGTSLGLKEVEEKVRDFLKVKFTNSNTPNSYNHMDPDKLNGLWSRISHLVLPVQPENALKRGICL
Experiment [10] deals with Alpha-bungarotoxin (Bungarus multicinctus) (UniProt P60615). Nature of the experiment: compounds binding labelled alpha-BTX control protein – biochemical, small-molecule microarray, Alexa647 label, 635/667 nm fluorescence, artefact control for SMM control protein annotation, profiling panel (AID 1117). To be noted: alpha-BTX-A647 binding fluorescence, higher = more signal.
Chain of Alpha-bungarotoxin (Bungarus multicinctus) (P60615 whole entry, looked up): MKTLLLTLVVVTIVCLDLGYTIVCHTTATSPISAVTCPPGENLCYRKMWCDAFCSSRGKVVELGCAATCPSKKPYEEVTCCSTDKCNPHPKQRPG

The target in experiment [11] is Albumin (Bos taurus) (UniProt P02769). Put plainly: compounds binding labelled BSA control protein – biochemical, small-molecule microarray, Alexa647 label, 635/667 nm fluorescence, artefact control for SMM control protein annotation, profiling panel (AID 1118).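 Further: score merges 667 nm emission intensity and signal-to-noise per printed compound spot.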 Conditions: BSA-A647 binding, fluorescence 635 nm, higher = more signal.
Chain of Albumin (Bos taurus) (P02769 whole entry, looked up): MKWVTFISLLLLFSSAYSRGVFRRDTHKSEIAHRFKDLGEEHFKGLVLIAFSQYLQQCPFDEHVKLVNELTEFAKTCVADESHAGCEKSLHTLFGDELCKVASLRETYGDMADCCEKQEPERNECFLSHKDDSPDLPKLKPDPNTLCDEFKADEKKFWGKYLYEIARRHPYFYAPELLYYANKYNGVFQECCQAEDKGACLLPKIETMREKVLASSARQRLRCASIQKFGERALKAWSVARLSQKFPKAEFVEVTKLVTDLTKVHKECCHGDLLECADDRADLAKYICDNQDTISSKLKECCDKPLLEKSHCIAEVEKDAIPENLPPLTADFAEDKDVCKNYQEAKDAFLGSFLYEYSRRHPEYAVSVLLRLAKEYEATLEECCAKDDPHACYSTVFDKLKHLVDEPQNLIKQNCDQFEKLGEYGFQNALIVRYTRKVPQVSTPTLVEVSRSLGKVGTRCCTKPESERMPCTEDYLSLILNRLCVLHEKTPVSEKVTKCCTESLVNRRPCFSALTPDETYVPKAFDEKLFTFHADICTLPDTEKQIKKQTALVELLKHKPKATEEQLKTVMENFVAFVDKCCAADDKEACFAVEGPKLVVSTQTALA
Experiment [12] is described as follows: probe aXIP binding to arrayed compounds – biochemical, NeuroSMM set, 635/667 nm fluorescence, primary screen (AID 1119).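 Further: probe is the protein aXip251-270 applied at 1 µg/mL to compound-printed slides; binding of probe to printed compounds measured as 667 nm fluorescence plus signal to noise.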 Conditions: small-molecule microarray, higher = more signal, called active from +8 up or from −8 down.
Experiment [13] can be described thus: probe aNOTCH3 binding on compound microarray – biochemical, small-molecule microarray, 635/667 nm fluorescence, primary screen (AID 1120).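 Further: probe is a biotin-tagged antibody raised against NOTCH3 rather than NOTCH3 protein; score merges spot fluorescence near 667 nm with spot signal to noise.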 To be noted: higher = more signal.
Experiment [14] can be described thus: probe aNOTCH2 binding on compound microarray – biochemical, small-molecule microarray, 635/667 nm fluorescence, primary screen (AID 1121).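 Further: score merges feature fluorescence read at 667 nm with its signal to noise.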 To be noted: higher = more signal.
The target of experiment [15] is Carbonic anhydrase 2 (Homo sapiens) (UniProt P00918). Nature of the experiment: compounds binding carbonic anhydrase 2 – biochemical, small-molecule microarray, Alexa647-labelled CAII, profiling panel (AID 1122). Conditions: CAII-A647 binding fluorescence, higher = more signal.
Experiment [16] is described as follows: COS7 lysate on small-molecule microarray, probe aHis, 635 nm (AID 1123).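 Further: z-score combines 667nm fluorescence intensity with signal-to-noise per printed compound spot.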 Conditions: COS7 cell lysate, fluorescence, higher = more signal.
The nature of experiment [17]: probe aLAP1 signal on lysate-treated microarray – cell lysate, small-molecule microarray, COS7 lysate, primary screen (AID 1124).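 Further: lysate comes from COS7 cells expressing LAP1 and is applied at 0.3 µg/mL; score merges spot fluorescence near 667 nm with signal-to-noise over triplicate slides.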 To be noted: probe aLAP1, fluorescence, higher = more signal.
Experiment [18] relates to Sam68 (KHDRBS1). Put plainly: compounds binding KHDRBS1 protein – biochemical, small-molecule microarray, 635 nm fluorescence, primary screen (AID 1125).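 Further: score merges 667 nm channel intensity with signal to noise over triplicate slides.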 To be noted: higher = more signal.
For experiment [19], the system named is Chordin-like protein 2 (CHRDL2). Nature of the experiment: compounds binding chordin-like 2 – biochemical, small-molecule microarray, 635 nm fluorescence, primary screen (AID 1126).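 Further: printed compound slides probed with Chrdl2 protein at 4 µg/mL for 1 h at 4 C; score merges 667 nm emission intensity with signal to noise over three replicate slides.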 To be noted: fluorescence 635 nm, higher = more signal.
Experiment [20] deals with Concanavalin-A (Canavalia ensiformis) (UniProt P02866). Nature of the experiment: compounds binding concanavalin A lectin – biochemical, small-molecule microarray, Alexa647 label, 635 nm, artefact control for SMM control protein annotation, primary screen (AID 1127).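 Further: z combines 667 nm emission intensity with signal-to-noise across three replicate slides.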 Conditions: ConA-A647 binding fluorescence, higher = more signal.
Chain of Concanavalin-A (Canavalia ensiformis) (P02866 whole entry, looked up): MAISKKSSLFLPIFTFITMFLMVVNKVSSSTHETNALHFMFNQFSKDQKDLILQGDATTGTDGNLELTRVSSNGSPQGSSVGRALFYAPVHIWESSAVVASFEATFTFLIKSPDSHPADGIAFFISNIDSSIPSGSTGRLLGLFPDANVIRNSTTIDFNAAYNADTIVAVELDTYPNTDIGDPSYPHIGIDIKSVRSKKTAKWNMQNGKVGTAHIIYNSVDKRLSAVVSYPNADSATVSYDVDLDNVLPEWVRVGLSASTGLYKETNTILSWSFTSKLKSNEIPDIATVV

SMILES strings stand for the structures. Values joined by “and” are separate entries in the source; they are usually repeats but may differ in a detail not shown here. Equal entries are not always repeated. Active and inactive are the calls of the source.

Chain of Left-right determination factor 2 (Homo sapiens) (O00292 whole entry, looked up): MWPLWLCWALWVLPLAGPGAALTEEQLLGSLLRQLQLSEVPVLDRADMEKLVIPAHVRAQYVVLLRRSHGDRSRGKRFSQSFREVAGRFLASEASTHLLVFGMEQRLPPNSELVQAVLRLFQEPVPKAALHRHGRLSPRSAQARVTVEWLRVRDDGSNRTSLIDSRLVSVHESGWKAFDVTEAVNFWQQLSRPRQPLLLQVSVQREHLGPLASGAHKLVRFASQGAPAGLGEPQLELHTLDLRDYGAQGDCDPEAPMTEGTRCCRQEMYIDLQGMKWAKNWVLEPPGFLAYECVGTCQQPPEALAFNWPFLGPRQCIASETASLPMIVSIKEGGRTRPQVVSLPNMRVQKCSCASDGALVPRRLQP

For the compound `CC(C)OC(=O)C=C1C[C@@H](c2cccc(C(F)(F)F)c2)O[C@@H](c2cccc(C(F)(F)F)c2)O1`, the composite z-score was 1.34 and 0.979 in [1]; -0.906 and -0.656 in experiment [3]; 1.21 and 0.297 in experiment [4]; 0.831 and 0.224 in [5]; 0.0433 and -0.218 in experiment [6]; 0.04 and -0.162 in experiment [7]. For the same compound, the composite z-score in experiment [8] was 0.509 and 0.655; in [9] it was 1.03 and 0.0622; in experiment [10], 0.613 and 0.269; in experiment [11], 0.516 and 0.8; in [13], -0.166 and -0.257; in [14], -0.0597 and -0.118. Also, the composite z-score in experiment [15] was 0.407 and 0.738; in experiment [16], 2.3 and 0.841; in [17], 1.56 and 0.103; in [18], -0.167 and 1.11; in experiment [19], -0.24 and -0.619; in experiment [20], 0.711 and 1.06. For the same compound, in experiment [2], the z-score is -1.55 and -2.35. Besides, in [12], the composite Z-score is -0.313 (inactive) and -0.0102 (inactive).
On to `C=CCN(CCCCC)C(=O)C1N(c2ccc(CCO)cc2)C(=O)C2C(C(=O)O)C3C=CC21O3` (stereo not given), for which the composite z-score in experiment [1] is -0.351 and -0.928; in experiment [3], -2.25 and -3.05; in experiment [4] it was -1.51 and -0.989; in experiment [5], -0.455 and -0.143; in experiment [6], -0.23 and -0.316; in experiment [7], -0.0769 and -0.0866. Moreover, the composite z-score in [8] is -0.387 and -0.332; in experiment [9] it was 0.143 and 0.422; in experiment [10], -2.97 and -1.37; in experiment [11] it was 0.193 and 0.344; in experiment [13] it was -0.474 and 0.157; in [14], -0.127 and -0.0716. The composite z-score in experiment [15] was -0.349 and 0.574; in [16], -0.632 and -0.323; in [17], -0.18 and -1.2; in [18] it was -0.393 and -0.951; in experiment [19] it was -0.914 and -1.38; in experiment [20], -1.1 and -1.15. Further, in experiment [2], the z-score was 0.471 and -0.235. Also, the composite Z-score in experiment [12] is -1.27 (inactive) and -0.154 (inactive).
Consider `CCCC[C@@H]1CN2[C@H](c3ccc(Br)cc3)[C@@H](C)CC[C@H]2C(=O)O1`, for which the composite z-score was -0.519 and 0.166 in experiment [1]; 0.189 and 0.327 in [3]; -0.254 and -0.255 in experiment [4]; -0.329 and -0.334 in experiment [5]; -0.232 and -0.104 in experiment [6]; -0.273 and -0.138 in [7]. In addition, the composite z-score was 0.153 and 0.0051 in experiment [8]; 0.0737 and 0.259 in [9]; 0.412 and 0.575 in experiment [10]; -0.102 and -0.193 in experiment [11]; -0.17 and -0.0888 in experiment [13]; -0.14 and -0.0316 in [14]. For the same compound, the composite z-score in experiment [15] is -0.199 and -0.139; in experiment [16] it was -0.263 and 0.0681; in [17] it was 0.43 and 0.159; in experiment [18] it was -0.32 and 0.277; in experiment [19], 0.204 and 0.111; in experiment [20] it was 0.404 and -0.854. In experiment [2], the z-score is -0.403 and -0.983. Besides, the composite Z-score in experiment [12] was -0.0662 (inactive) and -0.0677 (inactive).
Turning to `COc1ccc(COC(=O)NN=C2C[C@@H](O)[C@@H](O)[C@@H]3[C@@H]4C(=O)N(C(C)(C)C)C(=O)[C@@H]4CC[C@H]23)cc1`, the composite z-score was 1.01 in [1]; 0.0311 in [3]; -0.0989 in experiment [4]; -0.143 in experiment [5]; -0.1 in [6]; 0.0469 in [7]. For the same compound, the composite z-score in experiment [8] is -0.242; in experiment [9], 0.677; in [10] it was 0.7; in experiment [11] it was 0.682; in experiment [13], -0.194; in [14], -0.0001. Further, the composite z-score in [15] was 0.633; in [16], 0.7; in [17], 1.51; in [18] it was 1.22; in [19], 0.0955; in experiment [20], -0.457. In experiment [2], the z-score is -0.167. For the same compound, the composite Z-score in experiment [12] is 1.08 (inactive).
On to `C=CCN(CCCC)C(=O)C1N(c2ccc(CCO)cc2)C(=O)C2C(C(=O)O)C3C=CC21O3` (stereo not given), for which the composite z-score in [1] was -2.07 and -0.32; in experiment [3], -2.86 and -4.53; in [4], -0.828 and -1.3; in experiment [5] it was 0.33 and 0.554; in experiment [6], -0.221 and -0.296; in experiment [7], 0.0796 and 0.292. The composite z-score in [8] is -0.265 and -0.565; in experiment [9], -0.994 and -1; in experiment [10], -0.577 and -1.86; in experiment [11], -0.196 and -1.75; in experiment [13], -0.454 and -0.477; in [14] it was 0.0039 and -0.14. The composite z-score in [15] is 0.809 and 0.91; in experiment [16], 0.253; in experiment [17], -1.05 and -0.525; in [18], -1.48 and -0.741; in [19] it was -3.26 and -3.79; in [20], -1.74 and -2.64. In experiment [2], the z-score is -0.213 and 1.02. The composite Z-score in experiment [12] is -0.708 (inactive) and -0.319 (inactive).
For `C=CCN(C(=O)C(c1cccs1)N(C(=O)/C=C\C(=O)O)C(C)(C)CO)C(C)(C)C` (stereo not given), the composite z-score in [1] is -0.453 and -0.0211; in [3], -2.3 and -1.73; in experiment [4] it was -0.243 and -0.782; in experiment [5], -0.403 and 0.164; in experiment [6], -0.124 and -0.197; in experiment [7], -0.0553 and -0.0769. Further, the composite z-score was 0.945 and 0.25 in [8]; 0.78 and -0.351 in experiment [9]; 0.489 and 0.895 in experiment [10]; 0.649 and 0.333 in [11]; -0.289 and -0.358 in experiment [13]; -0.172 and -0.0728 in experiment [14]. Besides, the composite z-score in experiment [15] was 0.786 and 0.805; in experiment [16], 0.414 and 0.831; in experiment [17] it was -0.68 and 0.64; in [18] it was 0.0206 and -0.225; in experiment [19] it was -1.43 and -1.27; in experiment [20], -0.625 and -0.54. Further, the z-score in experiment [2] is -0.0094 and 0.0766. Besides, in experiment [12], the composite Z-score is -1.12 (inactive) and 0.108 (inactive).
